# Compound activity as filed in PubChem BioAssay.
# rCAG binder: binders of r(CAG) RNA repeats, primary screen, biochemical, fluorescence | r(CAG) RNA repeat, TO-PRO-1 dye displacement fluorescence | inhibition, % at 3 µM | 370,000 compounds, 1.3% hits | AID 651821, 2012;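 active = inhibition above the plate cutoff, the mean of all test compounds on that plate plus 3 SD, cut at about 35% in these data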;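 note: 0% = DMSO alone and 100% = 100 µM mitoxantrone as full dye displacement; higher means more dye released from RNA so lower well fluorescence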
# Pemphigus Ab inh: inhibitors of pemphigus antibody binding to DSG3, primary screen, biochemical, bead-based, flow cytometry, scFv-GFP | 310,000 compounds, 0.48% hits | AID 588358, 2011 | binding (percent of control), % at 10 µM | Desmoglein-3 (Homo sapiens), P32926 | DSG3-coupled beads, scFv-anti-DSG3-GFP binding; hits give low values;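 active = binding more than 3 SD below its plate's average and above zero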;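 note: hits lower antibody fragment binding to DSG3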
# proKLK7 act: proKLK7 zymogen activators, primary screen, biochemical, fluorescence intensity | 370,000 compounds, 0.9% hits | purified proKLK7, EDANS-DABCYL substrate fluorescence; 100% is mature enzyme control, 0% vehicle | AID 652039, 2013 | activation, % at 7 µM | Kallikrein-7 (Homo sapiens), P49862;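 active = activation above the mean of all tested compounds plus 3 SD, computed per campaign excluding outliers beyond control limits, cut at about 13% in these data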
# ADAM17 inh: ADAM17 inhibitors, primary screen, biochemical, QFRET | Disintegrin and metalloproteinase domain-containing protein 17 (Homo sapiens), P78536 | recombinant ADAM17, EDANS/DABCYL FRET peptide cleavage | inhibition, % at 6.95 µM | 370,000 compounds, 0.83% hits | AID 720648, 2013;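 active = inhibition above the mean of compounds lying between control limits plus 3 SD, set per campaign, cut at about 8.5% in these data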;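 note: 0% = DMSO-only wells as the low control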
# ADAM10 inh: human ADAM10 inhibitors, primary screen, biochemical, QFRET, HTS. Disintegrin and metalloproteinase domain-containing protein 10 (Homo sapiens), O14672. 370,000 compounds, 0.62% hits. inhibition, % at 7 µM. AID 720582, 2013. recombinant ADAM10, EDANS/DABCYL FRET peptide cleavage, 3 h;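 active = inhibition above a per-campaign cutoff equal to the mean of compounds falling between control-based bounds plus 3 SD, cut at about 20% in these data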;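 note: 0% = DMSO wells while the 100% control is not disclosed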
# MPTP inh: mitochondrial permeability transition pore inhibitors, primary screen, biochemical, isolated mouse mitochondria, absorbance. Ca2+ swelling absorbance, 30 min. inhibition, % at 10 µM. 360,000 compounds, 1.4% hits;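 active = inhibition of 50% or more, scaled per plate between neutral and stimulator controls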;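 note: 0% = DMSO wells given calcium and 100% = 1 mM EGTA wells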
# rCAG binder conf: small molecules binding CAG repeat RNA – biochemical, fluorescence, confirmation | shares compounds with rCAG binder | r(CAG) RNA repeat, TO-PRO-1 dye displacement fluorescence | inhibition, % at 3 µM | 4,300 compounds, 70% hits | AID 652065, 2013;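 active = inhibition above a per-plate cutoff, the mean inhibition of sample wells plus 3 SD, cut at about 35% in these data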;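 note: loss of TO-PRO-1 fluorescence as compound displaces dye from 1x1 AA loop RNA; 0% = DMSO only wells and 100% = 100 µM mitoxantrone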
# DNA CAG counter: displacement of TO-PRO-1 from CAG DNA duplex, counter-screen for rCAG RNA repeat binder project, biochemical, fluorescence, TO-PRO-1 dye, d(CAG) DNA oligo; shares compounds with rCAG binder; d(CAG) DNA oligo TO-PRO-1 dye displacement; inhibition, % at 3 µM; 4,300 compounds, 94% hits;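 active = inhibition above its plate's cutoff, the mean test-well inhibition plus 3 SD, cut at about 4.8% in these data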;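 note: 0% = DNA dye mix with DMSO and 100% = 100 µM mitoxantrone; hits displace the dye from DNA and so lower well fluorescence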
# Active calls of the source: *; / = not tested or not shown. An excerpt weighted towards active compounds, which were near 4.7% of everything screened.
SMILES,rCAG binder,Pemphigus Ab inh,proKLK7 act,ADAM17 inh,ADAM10 inh,MPTP inh,rCAG binder conf,DNA CAG counter
COC(=O)c1cc2c(C)nn(-c3ccccc3)c2s1,0,/,-2,-14,-27,-3,/,/
O=C(C1CCN(c2ncnc3c2sc2cccc(F)c23)CC1)N1CCCCC1,4,/,0,-10,-55,/,/,/
C[C@@H]1C[C@@H]2O[C@H]2CCCCC(=O)Cc2cc(O)cc(O)c2C(=O)O1,3,/,0,-4,-11,/,/,/
Cc1cc(=O)oc2cc(OCC(=O)OCC(=O)Nc3ccc4ccccc4c3)ccc12,7,103,3,-62,-205,0,/,/
CCc1nnc(NS(=O)(=O)c2ccc(NC(=O)c3ccc(Br)cc3)cc2)s1,60*,88,0,-1,4,3,53*,13*
Cc1ccc(NC(=O)CN2C(=O)N/C(=C/c3ccccc3OCc3cccc(C(=O)O)c3)C2=O)cc1,76*,119,0,-5,-11,1,63*,27*
N#C/C(=C\c1ccccc1OCc1ccc(C(=O)O)cc1)c1ccccc1,35*,104,1,0,0,0,30,5.3*
O[C@@H]1C[C@H](c2ccc(Cl)cc2)N(Cc2cccs2)C[C@H]1n1cc(-c2ccc(F)cc2)nn1,8,/,0,-2,-8,0,/,/
CN(CCC#N)C(=O)COC(=O)c1c2c(nc3ccccc13)/C(=C\c1ccco1)CC2,65*,123,-2,-15,-50,1,57*,31*
Cc1cc(C)nc(NS(=O)(=O)c2ccc(NC(=O)CN3C(=O)S/C(=C\c4ccccc4)C3=O)cc2)n1,60*,126,0,3,12,0,69*,30*
CCOC(=O)CSc1nc2c(sc(=S)n2-c2ccc(OCC)cc2)c(=O)[nH]1,43*,103,1,1,2,1,39*,10*
Cc1nc(CSc2nsc(/C=C/N(C)C)c2C#N)cs1,57*,109,0,1,4,4,25,13*
COC(=O)[C@]12C[C@H](CC(=O)N3CCC(c4ccccc4)CC3)C(=O)N(CCC3=CCCCC3)C1=C[C@H](C(C)(C)C)O[C@@H]2C,5,/,0,6,5,/,/,/
NNC(=O)c1cccc(S(=O)(=O)Nc2cc(Cl)ccc2Cl)c1,64*,99,1,1,6,1,13,3
COC(=O)[C@@]1(C(C)C)N=C(c2cc(OC)c(OC)c(OC)c2)[C@]2(O1)C(=O)Nc1ccc(F)cc12,0,/,0,-2,-8,0,/,/
COc1ccccc1-n1c(SCC(=O)Nc2ccccc2C)nc(O)cc1=O,40*,109,1,0,13,-1,7,5.9*
COc1ccc(-c2cc(C(F)(F)F)c3c(n2)sc2c(O)cc(=O)[nH]c23)c(OC)c1,42*,87,1,-10,-12,6,42*,14*
Cc1ccc2c(c1)C1CS(=O)(=O)N(CCc3ccccc3)CN1C2 (centres undefined),5,/,0,-5,-3,/,/,/
COc1ccc(/C=N/NC(=O)CCSc2nc3ccccc3s2)cc1OC,7,96,0,6,7,1,/,/
Cc1nn(-c2ccc(F)cc2)c(Cl)c1/C=C(/CC(=O)O)c1nc2ccccc2s1,51*,/,1,-3,-15,-1,43*,13*
